SW480 rerep = inducers of DNA re-replication in SW480 colon cancer cells; Potency, µM (series often up to 46.1 µM), for the others: at the highest dose re-replication activation, actives largely listed as activators; SW480 DNA re-replication, Hoechst DNA content imaging, 48 h; 340,000 tested, 1.8% active; further: potency means the concentration at half of the fitted maximal effect; % of control where 0% means no effect; nearly all actives have a fitted effect of over 55% in size
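DNA re-replication was detected as more nuclei of elevated Hoechst intensity after 48 hr exposure to compound (23 nL pinned per well of 250 cells).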
MCF10A rereplic = inducers of DNA re-replication in MCF 10A breast cells | MCF 10A DNA re-replication, Hoechst nuclear intensity, 48 h | 350,000 tested, 2.9% active | Potency, µM (doses to about 46.1 µM), without a hit: top-dose activity, positive = re-replication, most hits filed as activators | AID 624296; further: potency means the concentration at half of the fitted maximal effect; % of control where 0% means no effect; nearly all actives have a fitted effect of over 50% in size
KB-3-1 tox = kills parental KB-3-1 adenocarcinoma cells | Potency, µM (titrated, usually from 46.1 µM), actives largely listed as cytotoxic | KB-3-1 viability, CellTiter-Glo ATP luminescence, 72 h | 400,000 tested, 1.4% active | AID 1347075; further: potency means the concentration at half of the fitted maximal effect; on the % scale 0 is the no-effect control and ±100 the full control effect; nearly all actives have a fitted effect of over 60% in size
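Using CellTiter-Glo luminescence, growth of non-resistant KB-3-1 adenocarcinoma cells is assessed 72 h after pin-tool compound addition at 37 °C. Normalized responses across the concentration series yield fitted curves.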
KB-V1 cytotox = kills drug-selected multidrug resistant KB-V1 cells; 400,000 tested, 3.4% active; Potency, µM (top dose mostly 46.1 µM), most hits filed as cytotoxic; KB-V1 MDR cells viability, CellTiter-Glo, 72 h; further: potency means the concentration at half of the fitted maximal effect; on the % scale 0 is the no-effect control and ±100 the full control effect; nearly all actives have a fitted effect of over 60% in size
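KB-V1 MDR subline cells in DMEM (phenol-red free, 10% FBS) exposed to compounds in qHTS concentration series for 72 h at 37 degrees C. Viability read by CellTiter-Glo luminescence; concentration-effect curves fitted after normalization and correction.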
S-ASM inh = inhibitors of human secretory acid sphingomyelinase; P17405; Potency, µM (doses to about 57.5 µM), for inactives: at the top dose activity change, negative = inhibition, hits mostly inhibitors; AID 504937; placental ASM, HMU-PC fluorogenic substrate, 60 min; 340,000 tested, 0.006% active; further: potency means the concentration at half of the fitted maximal effect
Target sequence (P17405 47-631 limits assumed): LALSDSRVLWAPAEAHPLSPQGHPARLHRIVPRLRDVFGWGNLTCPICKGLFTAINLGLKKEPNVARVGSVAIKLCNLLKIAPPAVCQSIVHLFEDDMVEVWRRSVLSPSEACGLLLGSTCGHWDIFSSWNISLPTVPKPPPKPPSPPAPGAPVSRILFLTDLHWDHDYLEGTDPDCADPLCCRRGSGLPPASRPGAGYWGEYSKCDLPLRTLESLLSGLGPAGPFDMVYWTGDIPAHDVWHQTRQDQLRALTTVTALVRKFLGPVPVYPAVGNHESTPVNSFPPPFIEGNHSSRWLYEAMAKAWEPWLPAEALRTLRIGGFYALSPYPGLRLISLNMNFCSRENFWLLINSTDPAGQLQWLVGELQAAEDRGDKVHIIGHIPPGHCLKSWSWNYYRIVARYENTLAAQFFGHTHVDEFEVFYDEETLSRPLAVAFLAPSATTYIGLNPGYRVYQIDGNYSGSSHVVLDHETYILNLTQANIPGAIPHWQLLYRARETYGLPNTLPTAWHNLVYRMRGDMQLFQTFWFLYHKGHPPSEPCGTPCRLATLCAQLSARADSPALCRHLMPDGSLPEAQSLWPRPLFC
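qHTS format. ASM enzyme prepared from human placenta hydrolyses the fluorogenic substrate HMU-PC0 (9 uM final) over 60 min at 37 °C after a 10 min compound preincubation.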
Giardia kill = Giardia lamblia killing; activity change, % at 7.66 µM, hits read low; Giardia lamblia trophozoite viability; 340,000 tested, 0.15% active; in the data active means activity change below about -80%; inconclusive means between about -30% and that limit;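 further: parasites exposed to compound for two days anaerobically before the ATP read; on the % scale 0 is the no-effect control and ±100 the full control effect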
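Compounds were tested on trophozoites seeded at 100 cells/well and held 48 hrs at 37 deg C anaerobically. An ATP-based luminescent kit measured the remaining live cells.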
The depositor's hits bear a star; i = inactive; ? = inconclusive; . = not tested or not shown; ! = not active in a repeat; [ ] = remark or other dose. Shown are actives, neighbours in structure and some others; about 6.9% of the full set was active somewhere. Unless noted, the call rests on the fitted dose curve; in most records, active means well fitted curve in the direction sought with a large enough effect; inconclusive means small, poorly fitted or top-dose-only effect, or another doubt; inactive means no such curve, though single readings can be large; an effect the other way counts as inactive or inconclusive.

SMILES	SW480 rerep	MCF10A rereplic	KB-3-1 tox	KB-V1 cytotox	S-ASM inh	Giardia kill
Cc1cccc(N(C)C(=O)CCS(=O)(=O)c2ccc3c(c2)oc(=O)n3C)c1	.	.	i	i	.	.
CCOC(=O)C1C(=O)C=C(/C=C/c2ccccc2)CC1c1ccc(Cl)cc1 (centres undefined)	?	3%	i	16µM*	-5%	1
CCCCOc1ccc(Br)cc1CSC(=N)N	?	?	23µM*	8.2µM*	-4%	-22
O=C1N(CCCN2C(=O)C3(OCCO3)c3ccccc32)c2ccccc2C12OCCO2	-10%	5%	i	12µM*	-3%	7
CC(=O)c1ccc(Nc2nc(C(N)Cc3ccc(C(F)(F)F)cc3)cs2)cc1 (centres undefined)	.	.	?	12µM*	.	.
Cc1cc(C)cc(NC(=O)C2CCC(CNC(=O)[C@@H]3Cc4ccccc4CN3)CC2)c1 (some centres undefined)	18µM*	?	i	i	5%	0
COc1cc(NC(=O)Nc2ccc3c(c2)OCO3)cc(OC)c1OC	?	-7%	i	i	0%	0
N#Cc1c(NC(=O)CSc2ncc(-c3ccccc3)n2CC2CCCO2)sc2c1CCCC2 (centres undefined)	5%	?	?	3.3µM*	0%	6
Cc1ccc(OCC(=O)NC(=S)Nc2cccc(NC(=O)c3ccccc3)c2)cc1	2%	15µM*	i	i	-1%	-12
Cc1cccc(NS(=O)(=O)c2ccc(NC(=O)CN(c3cc([N+](=O)[O-])ccc3C)S(C)(=O)=O)cc2)c1	18µM*	?	i	i	-5%	0
Nc1cc(C(F)(F)F)ccc1S(=O)(=O)Nc1cccc2c1NCCC2	.	.	.	.	.	2
COc1cc(N(C)C)c(OC)cc1C=C1C=CC=C1	.	.	i	i	.	.
COc1ccccc1CNC(=O)C1CCN(S(=O)(=O)c2ccc3c(c2)NC(=O)CO3)CC1	-20%	-5%	i	i	1%	10
O=C(CSc1ncn(-c2ccccc2)n1)Nc1nc2c(s1)CCCC2	8%	5%	i	i	-9%	3
COc1ccc(NC(=O)c2ccc(NC(=O)CCS(=O)(=O)c3cccs3)cc2)cc1Cl	.	.	i	i	.	.
Cc1nn(Cc2ccc(Cl)c(Cl)c2)c(C)c1NC(=O)c1cc(-c2ccc3c(c2)OCO3)on1	16µM*	5.8µM*	?	i	-4%	-14
Cc1nn(C)c(C)c1NC(=O)COc1ccc(Cl)cc1Br	-3%	16µM*	.	.	3%	13
COc1ccccc1-c1cnc(C(O)c2ccc(C(C)(C)C)cc2)[nH]1 (centres undefined)	.	.	?	21µM*	.	.
Cc1nonc1OCC(C)(COc1nonc1C)NC(=O)c1ccccc1	0%	7%	i	18µM*	1%	-18
Oc1c(Cl)cc(Cl)cc1C1=NNC(c2ccc(Cl)cc2)C1 (centres undefined)	?	16µM*	i	?	18%	1
CCN1CCN(c2ccc(NC(=O)COc3ccc(Cl)cc3C)cc2)CC1	15µM*	?	?	?	-1%	?
CCCc1nc2c(=O)n(C)c(=O)nc-2n(C)n1	0.65µM*	10µM*	4.6µM*	7.3µM*	-4%	?
O=C(N/N=C/c1ccc([N+](=O)[O-])o1)c1sc2ccccc2c1Cl	14%	?	?	?	-3%	-95*
O=C(CSc1nnc(CN2CCOCC2)n1-c1ccc(Cl)cc1)Nc1ccc2c(c1)OCO2	2%	1%	i	10µM*	-5%	17
O=C(Nc1nc(-c2ccccc2)cs1)C1CCCCN1S(=O)(=O)c1ccccc1 (centres undefined)	-2%	6%	i	?	-4%	-9
SMILES	SW480 rerep	MCF10A rereplic	KB-3-1 tox	KB-V1 cytotox	S-ASM inh	Giardia kill
Clc1ccc2c(NCCNC3CCCCC3)ccnc2c1	6.5µM*	?	?	?	8%	-9
COc1ccc(-c2nc(-c3ccccc3)nc(N3CCN(C)CC3)c2C#N)cc1	-17%	11%	?	?	-4%	4
CCC(Sc1nc2cc(OC)c(OC)cc2c(=O)n1Cc1ccco1)C(=O)NCCOC (centres undefined)	-13%	0%	i	i	-1%	-6
Nc1ccc(N=Nc2ccccc2O)c(N)c1	?	-3%	i	i	-3%	2
O=C(CSc1nc2c([nH]c3ccccc32)c(=O)n1-c1ccc(Cl)cc1)NCc1ccccc1	.	.	i	i	.	.
C[C@H](NC(=O)c1nc[nH]c1C(=O)NCCCCCNC(=O)OC(C)(C)C)C(=O)OC(C)(C)C	-7%	10%	i	23µM*	0%	-16
COc1cc(/C=N/O)c(Br)cc1OCC(=O)Nc1ccccc1C	?	-52%	i	8.2µM*	0%	-6
CC(=O)Nc1ccc2c(c1)nc(CCNC(=O)c1ccccc1)n2C	-13%	-5%	i	i	-2%	25
CCC(=O)N1CCN(c2nc(CC)nc3sc4c(c23)CCCC4)CC1	2%	13%	i	?	0%	-11
COc1ccc(C2=NN(C(=O)COC(=O)c3ccc(S(C)(=O)=O)c([N+](=O)[O-])c3)C(c3ccco3)C2)cc1 (centres undefined)	12µM*	?	?	?	?	-4
COc1cc(/C=N/N2CCCCC2)cc(OC)c1O	3%	7%	i	i	1%	-5
N#CCC(=O)Nc1ccc(C(=O)NCCC(c2ccccc2)c2ccccc2)cc1	-4%	1%	i	i	-4%	-10
Cc1ccc(NNC(=O)c2snnc2C)cc1Cl	2.3µM*	1%	i	i	-2%	16
CNC(=O)c1[nH]nc2c1CCc1cc(OC)ccc1-2	?	1%	i	i	6%	-5
Cc1cccc(OCCNC(=O)c2cccc(Oc3ccc(C(F)(F)F)cc3[N+](=O)[O-])c2)c1	3%	-2%	18µM*	9.2µM*	-3%	-1
COc1ccc(C(=O)COc2nc(C)cc(C)c2C#N)cc1	20%	20%	?	13µM*	-2%	6
Cc1ccc(NCc2nc3ccccc3n2CCOc2ccccc2)cc1	6%	18%	16µM*!	23µM*!	-1%	-14
COc1cccc(CN2CCC(Oc3ccc(C(=O)N4CCCCC4)cc3)CC2)c1O	3%	-1%	i	i	1%	20
O=S(=O)(c1ccc(OC(F)(F)F)cc1)N1CCN(c2nc(-c3cccs3)nc3ccccc23)CC1	.	.	i	i	.	8
C=CCCC(=O)NC1CC(C)(C)Cc2c1cnn2-c1ccc(OC)cc1 (centres undefined)	-4%	0%	i	?	7%	-10

Screening data (PubChem)
